Measured values: PubChem BioAssay (NCATS)
The source made the active and inactive calls.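 How the source made its calls: active means compounds whose dose series gives a full or clear partial fitted curve of increased nuclear translocation; inconclusive means weak partial curve or effect only at the top dose; inactive means no dose-dependent translocation response.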

These compounds were tested against Glucocorticoid receptor (Homo sapiens) (UniProt P04150) (assay: GR-GFP Redistribution (AID 450)). Settings: U2OS GR-GFP nuclear translocation, laser cytometry, 2 h.
Description: NIH Molecular Libraries Screening Centers Network [MLSCN]
NIH Chemical Genomics Center [NCGC]
The glucocorticoid receptor (GR) Redistribution assay (BioImage) enables the visualization of GR cytoplasmic to nuclear translocation by the use of a GR-GFP fusion. GR is normally cytosolic, however ligands such as dexamethasone, cause nuclear translocation where the protein binds to response elements and interacts with various co-factors to modulate transcription. Because both functional agonists and antagonists can induce nuclear translocation, this assay can detect ligands regardless of their effects on gene expression. GR-GFP expressing U20S cells were used here. Dexamethasone was the positive control for translocation and data normalization. Detection of nuclear translocation was performed in 1536-well plates using the Acumen laser scanning plate cytometer (TTP LabTech). Validation of this assay and a detailed protocol have been described.
NCGC Assay Protocol Summary:
GR-GFP U2OS cells were maintained in DMEM with Glutamax and high glucose, 1% v/v penicillin-streptomycin, and 0.5 mg/mL Geneticin. For cell culture, 10% […] fetal bovine serum (FBS) was used (Invitrogen #26140-079). For cell plating 10% dextran, charcoal-stripped FBS (Hyclone SH30068.03) was used. U2OS cells were trypsin treated, suspended in medium, and passed through a 40 um basket filter. The cells were seeded at 600 cells/5 uL/well into clear-bottom black sided 1536-well plates and incubated for approximately 20 hrs, 37degC, 5%, CO2 in a tissue culture incubator. Twenty-three nL of compound was delivered by pin tool and the plates were incubated as above for 2 hrs. The compounds were tested as a 7-point titration ranging from 46 uM to 0.6 nM. The cells were fixed using the Kalypsys Washer/Dispenser station. The fixing protocol involved aspiration of the cell media, addition of 6 uL/well of PBS, aspiration of PBS, addition of 5uL/well of 100% methanol, aspiration of methanol, and addition of 3 uL/well PBS with 1.5 uM propidium iodide (PI). The plates were read by the Acumen Explorer using a 1 x 8 um scan of the whole well area. PI fluorescence triggered the collection of PI and GFP signals. A nuclei population was defined by a 10 to 100 um width and depth filter that eliminated small and large fluorescent particles. Two subpopulations of nuclei were then defined by peak intensity of GFP fluorescence to obtain translocated and untranslocated objects. The number of translocated objects was used for data normalization.
Keywords: NIH Roadmap, MLSCN, MLI, MLSMR, sOGT, qHTS, NCGC
Potency means the concentration at half of the fitted maximal effect.

Sequence of Glucocorticoid receptor (Homo sapiens) (P04150 whole entry, looked up): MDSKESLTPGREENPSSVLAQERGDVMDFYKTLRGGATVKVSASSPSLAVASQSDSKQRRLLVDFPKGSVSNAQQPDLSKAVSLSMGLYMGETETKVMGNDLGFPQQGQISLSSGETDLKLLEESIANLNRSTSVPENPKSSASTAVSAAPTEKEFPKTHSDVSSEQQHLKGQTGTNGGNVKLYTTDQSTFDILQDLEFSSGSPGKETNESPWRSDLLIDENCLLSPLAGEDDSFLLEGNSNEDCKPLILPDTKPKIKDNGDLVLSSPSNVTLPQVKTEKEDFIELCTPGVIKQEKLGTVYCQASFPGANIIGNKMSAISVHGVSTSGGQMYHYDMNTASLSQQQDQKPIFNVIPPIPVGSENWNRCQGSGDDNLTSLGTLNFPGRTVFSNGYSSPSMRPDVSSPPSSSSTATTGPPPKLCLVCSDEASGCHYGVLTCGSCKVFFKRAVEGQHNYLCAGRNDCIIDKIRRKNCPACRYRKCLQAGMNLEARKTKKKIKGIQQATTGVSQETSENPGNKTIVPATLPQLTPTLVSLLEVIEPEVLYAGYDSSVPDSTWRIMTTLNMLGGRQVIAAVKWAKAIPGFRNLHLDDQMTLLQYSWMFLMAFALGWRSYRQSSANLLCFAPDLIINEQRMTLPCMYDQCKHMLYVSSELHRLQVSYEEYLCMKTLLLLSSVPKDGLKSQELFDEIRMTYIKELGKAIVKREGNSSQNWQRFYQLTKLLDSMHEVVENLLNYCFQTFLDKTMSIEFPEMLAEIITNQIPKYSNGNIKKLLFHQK

Potency, inactive:
c1cncc(CNc2cc(-c3ccoc3)ncn2)c1 > 46 µM
CN(C)C(=O)c1ccc(-c2nc(N(C)Cc3ccco3)c3ccccc3n2)cc1 > 46 µM
COc1cccc(Nc2ncc3ncc(=O)n(Cc4cccs4)c3n2)c1 > 9.22 µM
CC(=O)NCCNc1ncncc1-c1ccccc1C(F)(F)F > 46 µM
COCCNc1ncnc2ccc(-c3ccc(N(C)C)cc3)cc12 > 46 µM
COc1ncc2nc(-c3cn(C)c4ccccc34)c(=O)n(-c3ccccc3)c2n1 > 9.22 µM
Cc1cnc(CNc2ccnc(-c3ccc(C(=O)N(C)C)cc3)n2)cn1 > 46 µM
CN(C)c1ccc(-c2cncnc2NCc2cccnc2)cc1 > 46 µM
COc1ccccc1-c1cc(Nc2ccc(F)cc2)ncn1 > 46 µM
COc1cccc(-c2nc(NCc3ccccc3OC)c3ccccc3n2)c1 > 46 µM
COc1ccccc1CNc1ccnc(-c2ccccc2OC)n1 > 46 µM
CN(C)c1ncc2nc(-c3ccc(F)cc3)c(=O)n(C3CC3)c2n1 > 9.22 µM
CN1CCN(c2ncc3nc(-c4cccs4)c(=O)n(Cc4cccs4)c3n2)CC1 > 9.22 µM
Cc1cnc(CNc2ccnc(-c3ccccc3C)n2)cn1 > 46 µM
COc1ccc(CNc2ncncc2-c2ccccc2Cl)c(OC)c1 > 46 µM
COc1ncc2nc(C)c(=O)n(C[C@H]3CCCO3)c2n1 > 9.22 µM
COc1cccc(Cn2c(=O)cnc3cnc(N4CCOCC4)nc32)c1 > 9.22 µM
O=c1c(-c2ccccc2)nc2cncnc2n1Cc1ccccc1Cl > 9.22 µM
COCCn1c(=O)cnc2cnc(N(C)C)nc21 > 9.22 µM
COc1ccccc1-c1cc(-n2ccnc2)ncn1 > 46 µM
COc1ccccc1-c1cncnc1Nc1ccccc1 > 46 µM
Cc1ccccc1-c1cncnc1N1CCNCC1 > 46 µM
N#Cc1cccc(-c2cncnc2NCc2ccccc2)c1 > 46 µM
CCNc1ncc2nc(-c3cn(C)c4ccccc34)c(=O)n(CCC#N)c2n1 > 9.22 µM
c1csc(CNc2ncncc2-c2ccoc2)c1 > 46 µM
N#Cc1ccccc1-c1ccc2ncnc(NCc3cccs3)c2c1 > 46 µM
CNc1nc(-c2ccccc2C)nc2ccccc12 > 46 µM
CS(=O)(=O)Nc1cccc(-c2ccc3ncnc(Nc4ccc(F)cc4)c3c2)c1 > 46 µM
COc1ccccc1CNc1ccnc(-c2c(C)noc2C)n1 > 46 µM
CN(C)c1ccc(-c2cncnc2NCc2ccccc2)cc1 > 46 µM
CN(C)Cc1ccccc1-c1ccc2ncnc(N3CCOCC3)c2c1 > 46 µM
CN(Cc1ccco1)c1ccnc(-c2ccccc2C(F)(F)F)n1 > 46 µM
COc1ccc(-n2c(=O)c(-c3cccc(Cl)c3)nc3cncnc32)cc1 > 9.22 µM
Cc1cccc(CNc2ccnc(-c3ccccc3C(F)(F)F)n2)c1 > 46 µM
COc1ccccc1CNc1ccnc(-c2ccc(C(=O)N(C)C)cc2)n1 > 46 µM
CN(C)Cc1ccccc1-c1nccc(NCc2cccs2)n1 > 46 µM
CCNc1ncc2nc(-c3ccc(Cl)cc3)c(=O)n(-c3ccc(OC)cc3)c2n1 > 9.22 µM
COc1ccc(-n2c(=O)c(-c3cccc(F)c3)nc3cncnc32)cc1 > 9.22 µM
Cc1cnc(CNc2cc(-c3ccccc3Cl)ncn2)cn1 > 46 µM
Cc1c(CC(C)(C)C(=O)O)n(Cc2ccc(Cl)cc2)c2ccc(F)cc12 > 46 µM
